Laboratory results published in the supplement of paper PMC8371130.
Where a name gives a salt, the structure may show the parent alone.

Test system: HL-1
Assay: relative cell viability (CellTiter-Glo) vs DMSO control (% of DMSO control); higher = more viable cells
Settings: oxygen condition: normoxia 72 h; 1000 nM
Summary of the method: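 Cell viability was determined from CellTiter-Glo luminescence, expressed relative to vehicle-treated control cells. The cells were HL-1 mouse atrial cardiomyocytes, plated at 1000 cells per well in 384-well plates with compounds at 40, 200, 1000 or 5000 nM in 0.01% DMSO. One day after plating, they underwent 48 h of hypoxia (1% O2) in a hypoxic workstation followed by 24 h of reoxygenation in a normal incubator, or were kept in normoxia for an equal time.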

| Structure (SMILES) | relative cell viability |
| --- | --- |
| N[C@@H](CSCCCO)C(=O)O [Fudosteine] | 104 |
| Nc1nnc(-c2cccc(Cl)c2Cl)c(N)n1 [Lamotrigine] | 115 |
| Cn1nnc2c(C(N)=O)ncn2c1=O [Methazolastone] | 107 |
| COCCc1ccc(OCC(O)CNC(C)C)cc1 (stereo not drawn) [Metoprolol tartrate] | 103 |
| CC(=O)OCC[N+](C)(C)C [Acetylcholine chloride] | 104 |
| NS(=O)(=O)c1cc2c(cc1Cl)NCNS2(=O)=O [Hydrochlorothiazide] | 107 |
| CCN(CC)CCNC(=O)c1c(C)[nH]c(/C=C2\C(=O)Nc3ccc(F)cc32)c1C [Sunitinib Malate] | 114 |
| Cc1ncc(C[n+]2csc(CCO)c2C)c(N)n1 [Thiamine HCl] | 106 |
| CCCCCCCCCCC[C@@H](C[C@@H]1OC(=O)[C@H]1CCCCCC)OC(=O)[C@H](CC(C)C)NC=O [Orlistat] | 102 |
| O=c1c(-c2ccc(O)cc2)coc2cc(O)ccc12 [Daidzein] | 105 |
| O=C(O)/C=C/c1ccc(Cn2ccnc2)cc1 [Ozagrel] | 90 |
| Cc1cccc(C)c1NC(=O)C1CCCCN1C (stereo not drawn) [Mepivacaine HCl] | 111 |
| CC[C@@]1(O)C(=O)OCc2c1cc1n(c2=O)Cc2cc3c(CN(C)C)c(O)ccc3nc2-1 [Topotecan HCl] | 15.1 |
| N[C@@H]1CCCCN(c2c(F)cc3c(=O)c(C(=O)O)cn(C4CC4)c3c2Cl)C1 [Besifloxacin HCl] | 98.6 |
| O=P(O)(O)C(O)(Cn1ccnc1)P(=O)(O)O [Zoledronic Acid] | 102 |
| C#Cc1cccc(Nc2ncnc3cc(OCCOC)c(OCCOC)cc23)c1 [Erlotinib HCl] | 112 |
| CCCOc1ccc(C(=O)OCCN(CC)CC)cc1N [Proparacaine HCl] | 78.4 |
| C[C@]12CC[C@H](O)CC1=CC[C@@H]1[C@@H]2CC[C@]2(C)C(c3cccnc3)=CC[C@@H]12 [Abiraterone] | 78.7 |
| COc1ccc2[nH]c([S@@+]([O-])Cc3ncc(C)c(OC)c3C)nc2c1 [Esomeprazole magnesium] | 115 |
| NC(=O)CC[C@H](N)C(=O)O [L-Glutamine] | 114 |

| Structure (SMILES) | relative cell viability |
| --- | --- |
| CS(=O)(=O)c1ccc(C(=O)Nc2ccc(Cl)c(-c3ccccn3)c2)c(Cl)c1 [Vismodegib] | 114 |
| N#CC[C@H](C1CCCC1)n1cc(-c2ncnc3[nH]ccc23)cn1 [Ruxolitinib] | 102 |
| CC[C@@H]1/C=C(\C)C[C@H](C)C[C@H](OC)[C@H]2O[C@@](O)(C(=O)C(=O)N3CCCC[C@H]3C(=O)O[C@H](/C(C)=C/[C@@H]3CC[C@H](Cl)[C@H](OC)C3)[C@H](C)[C@@H](O)CC1=O)[C@H](C)C[C@@H]2OC [Pimecrolimus] | 94.7 |
| C#CCC(Cc1cnc2nc(N)nc(N)c2n1)c1ccc(C(=O)N[C@@H](CCC(=O)O)C(=O)O)cc1 (stereo partly drawn) [Pralatrexate] | 46.2 |
| CCOCC(O)COc1ccc(NC(=O)CC[S+](C)C)cc1 (stereo not drawn) [Suplatast tosylate] | 108 |
| CCN(CC)CCOC(=O)C(c1ccccc1)c1ccccc1 [Adiphenine HCl] | 101 |
| NC(=O)c1cn(Cc2c(F)cccc2F)nn1 [Rufinamide] | 111 |
| COc1nc(C)nc(Cl)c1NC1=NCCN1 [Moxonidine] | 107 |
| NC(=O)c1ncn([C@@H]2O[C@H](CO)[C@@H](O)[C@H]2O)n1 [Ribavirin] | 109 |
| CN1CCC(=C2c3ccccc3CC(=O)c3sccc32)CC1 [Ketotifen fumarate] | 105 |
| O=C1c2ccccc2C(=O)C1c1ccccc1 [Phenindione] | 102 |
| O=P(O)(O)C(Cl)(Cl)P(=O)(O)O [Clodronate Disodium] | 113 |
| COc1ccc2[nH]c([S@@+]([O-])Cc3ncc(C)c(OC)c3C)nc2c1 [Esomeprazole sodium] | 100 |
| CO[C@H]1C(=O)[C@]2(C)[C@@H](OC)C[C@H]3OC[C@@]3(OC(C)=O)[C@H]2[C@H](OC(=O)c2ccccc2)[C@]2(O)C[C@H](OC(=O)[C@H](O)[C@@H](NC(=O)OC(C)(C)C)c3ccccc3)C(C)=C1C2(C)C [Cabazitaxel] | 26.8 |
| Nc1cccc2c1CN(C1CCC(=O)NC1=O)C2=O (stereo not drawn) [Lenalidomide] | 117 |
| CCCN[C@H]1CCc2nc(N)sc2C1 [Pramipexole] | 107 |
| C#C[C@]1(O)CC[C@H]2[C@@H]3CCc4cc(O)ccc4[C@H]3CC[C@@]21C [Ethinyl Estradiol] | 108 |
| Cc1cnc(C(=O)NCCc2ccc(S(=O)(=O)NC(=O)NC3CCCCC3)cc2)cn1 [Glipizide] | 106 |
| O=C1N=C(O)NC1(c1ccccc1)c1ccccc1 [Phenytoin sodium] | 101 |

Same assay, conditions: oxygen condition: normoxia 72 h; 5000 nM

| Structure (SMILES) | relative cell viability |
| --- | --- |
| N[C@@H](CSCCCO)C(=O)O [Fudosteine] | 115 |
| Nc1nnc(-c2cccc(Cl)c2Cl)c(N)n1 [Lamotrigine] | 117 |
| Cn1nnc2c(C(N)=O)ncn2c1=O [Methazolastone] | 112 |
| COCCc1ccc(OCC(O)CNC(C)C)cc1 (stereo not drawn) [Metoprolol tartrate] | 111 |
| CC(=O)OCC[N+](C)(C)C [Acetylcholine chloride] | 106 |
| NS(=O)(=O)c1cc2c(cc1Cl)NCNS2(=O)=O [Hydrochlorothiazide] | 115 |
| CCN(CC)CCNC(=O)c1c(C)[nH]c(/C=C2\C(=O)Nc3ccc(F)cc32)c1C [Sunitinib Malate] | 111 |
| Cc1ncc(C[n+]2csc(CCO)c2C)c(N)n1 [Thiamine HCl] | 117 |
| CCCCCCCCCCC[C@@H](C[C@@H]1OC(=O)[C@H]1CCCCCC)OC(=O)[C@H](CC(C)C)NC=O [Orlistat] | 103 |
| O=c1c(-c2ccc(O)cc2)coc2cc(O)ccc12 [Daidzein] | 118 |
| O=C(O)/C=C/c1ccc(Cn2ccnc2)cc1 [Ozagrel] | 18 |
| Cc1cccc(C)c1NC(=O)C1CCCCN1C (stereo not drawn) [Mepivacaine HCl] | 111 |
| CC[C@@]1(O)C(=O)OCc2c1cc1n(c2=O)Cc2cc3c(CN(C)C)c(O)ccc3nc2-1 [Topotecan HCl] | 6.41 |
| N[C@@H]1CCCCN(c2c(F)cc3c(=O)c(C(=O)O)cn(C4CC4)c3c2Cl)C1 [Besifloxacin HCl] | 102 |
| O=P(O)(O)C(O)(Cn1ccnc1)P(=O)(O)O [Zoledronic Acid] | 109 |
| C#Cc1cccc(Nc2ncnc3cc(OCCOC)c(OCCOC)cc23)c1 [Erlotinib HCl] | 113 |
| CCCOc1ccc(C(=O)OCCN(CC)CC)cc1N [Proparacaine HCl] | 106 |
| C[C@]12CC[C@H](O)CC1=CC[C@@H]1[C@@H]2CC[C@]2(C)C(c3cccnc3)=CC[C@@H]12 [Abiraterone] | 112 |
| COc1ccc2[nH]c([S@@+]([O-])Cc3ncc(C)c(OC)c3C)nc2c1 [Esomeprazole magnesium] | 119 |
| NC(=O)CC[C@H](N)C(=O)O [L-Glutamine] | 113 |

| Structure (SMILES) | relative cell viability |
| --- | --- |
| CS(=O)(=O)c1ccc(C(=O)Nc2ccc(Cl)c(-c3ccccn3)c2)c(Cl)c1 [Vismodegib] | 112 |
| N#CC[C@H](C1CCCC1)n1cc(-c2ncnc3[nH]ccc23)cn1 [Ruxolitinib] | 104 |
| CC[C@@H]1/C=C(\C)C[C@H](C)C[C@H](OC)[C@H]2O[C@@](O)(C(=O)C(=O)N3CCCC[C@H]3C(=O)O[C@H](/C(C)=C/[C@@H]3CC[C@H](Cl)[C@H](OC)C3)[C@H](C)[C@@H](O)CC1=O)[C@H](C)C[C@@H]2OC [Pimecrolimus] | 106 |
| C#CCC(Cc1cnc2nc(N)nc(N)c2n1)c1ccc(C(=O)N[C@@H](CCC(=O)O)C(=O)O)cc1 (stereo partly drawn) [Pralatrexate] | 41.8 |
| CCOCC(O)COc1ccc(NC(=O)CC[S+](C)C)cc1 (stereo not drawn) [Suplatast tosylate] | 120 |
| CCN(CC)CCOC(=O)C(c1ccccc1)c1ccccc1 [Adiphenine HCl] | 110 |
| NC(=O)c1cn(Cc2c(F)cccc2F)nn1 [Rufinamide] | 112 |
| COc1nc(C)nc(Cl)c1NC1=NCCN1 [Moxonidine] | 111 |
| NC(=O)c1ncn([C@@H]2O[C@H](CO)[C@@H](O)[C@H]2O)n1 [Ribavirin] | 107 |
| CN1CCC(=C2c3ccccc3CC(=O)c3sccc32)CC1 [Ketotifen fumarate] | 106 |
| O=C1c2ccccc2C(=O)C1c1ccccc1 [Phenindione] | 108 |
| O=P(O)(O)C(Cl)(Cl)P(=O)(O)O [Clodronate Disodium] | 113 |
| COc1ccc2[nH]c([S@@+]([O-])Cc3ncc(C)c(OC)c3C)nc2c1 [Esomeprazole sodium] | 114 |
| CO[C@H]1C(=O)[C@]2(C)[C@@H](OC)C[C@H]3OC[C@@]3(OC(C)=O)[C@H]2[C@H](OC(=O)c2ccccc2)[C@]2(O)C[C@H](OC(=O)[C@H](O)[C@@H](NC(=O)OC(C)(C)C)c3ccccc3)C(C)=C1C2(C)C [Cabazitaxel] | 29.7 |
| Nc1cccc2c1CN(C1CCC(=O)NC1=O)C2=O (stereo not drawn) [Lenalidomide] | 114 |
| CCCN[C@H]1CCc2nc(N)sc2C1 [Pramipexole] | 108 |
| C#C[C@]1(O)CC[C@H]2[C@@H]3CCc4cc(O)ccc4[C@H]3CC[C@@]21C [Ethinyl Estradiol] | 110 |
| Cc1cnc(C(=O)NCCc2ccc(S(=O)(=O)NC(=O)NC3CCCCC3)cc2)cn1 [Glipizide] | 110 |
| O=C1N=C(O)NC1(c1ccccc1)c1ccccc1 [Phenytoin sodium] | 107 |
